According to PubChem BioAssay (NCATS):
Records with an inconclusive call do not appear. Activity calls are given as the source filed them. Calls come from the whole dose curve; as a rule, active = well fitted curve in the direction sought with a large enough effect; inconclusive = small, poorly fitted or top-dose-only effect, or another doubt; inactive = no such curve, though single readings can be large; an effect the other way counts as inactive or inconclusive. *1 amine or outer side, *2 acyl side, *3 side chain or, on linkers, in order; H or OH if unused. Where a SMILES comes first, the peptide text is derived from it. Bridges are numbered along the chain shown (N, C = ends). [ ]: non-standard residue; d: D form. The star is where a group is joined. ξ: configuration not given here. X10 = NC1=NCCC(C(N[*:1])C(=O)[*:2])N1; ΔAla(3-NHCONH2) = NC(=O)NC=C(N)C(=O)O; ξβ3hOrn = NCCCC(N)CC(=O)*; Dap = NC[CH](N)C(=O)O

Key:
[1] = qHTS of pediatric cancer cell lines to identify multiple opportunities for drug repurposing: Primary screen for DAOY cells (AID 1347090); note: nearly all actives have a fitted effect of over 55% in size; note: potency is the fitted concentration of half-maximal effect;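 for activity change, negative = cytotoxic: series mostly up to about 46 µM; plate controls were DMSO for no effect and bortezomib for full effect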
Outline: (§1)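 Eight- or eleven-point concentration series, 48 h treatment at 37 degrees C in growth media; readout CellTiter-Glo luminescence. Potency and efficacy were taken from the concentration-response curves.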

[2] = qHTS of pediatric cancer cell lines to identify multiple opportunities for drug repurposing: Primary screen for SJ-GBM2 cells (AID 1347091); note: potency is the fitted concentration of half-maximal effect;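 for activity change, negative = cytotoxic: plate controls were DMSO neutral control for no effect and bortezomib for full effect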
Outline: as §1

[3] = qHTS of pediatric cancer cell lines to identify multiple opportunities for drug repurposing: Primary screen for A673 cells (AID 1347092); note: nearly all actives have a fitted effect of over 45% in size; note: potency is the fitted concentration of half-maximal effect; for activity change, negative = cytotoxic: % is set by controls: 0 for no effect and ±100 for the full control effect
Outline: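 Cell viability of A673 measured by CellTiter-Glo ATP luminescence after 48 hours compound exposure. Dilution series spanned 0.78 nM to 46 µM (MIPE, 11-point) or 0.59 nM to 46 µM (NPC, 8-point); bortezomib 2.3 uM positive control.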

[4] = qHTS of pediatric cancer cell lines to identify multiple opportunities for drug repurposing: Primary screen for SK-N-MC cells (AID 1347093); note: potency is the fitted concentration of half-maximal effect;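 for activity change, negative = cytotoxic: series mostly up to about 46 µM; plate controls were DMSO neutral control for no effect and bortezomib for full effect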
Outline: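 Metabolically active cells were quantified by ATP-dependent luminescence (CellTiter-Glo, 15 min at room temperature) following 48 h treatment. Cells had been plated at 500-1,000 per well and settled for 5 h beforehand.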

[5] = qHTS of pediatric cancer cell lines to identify multiple opportunities for drug repurposing: Primary screen for BT-37 cells (AID 1347094); note: potency is the fitted concentration of half-maximal effect;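 for activity change, negative = cytotoxic: series mostly up to about 57 µM; plate controls were DMSO for no effect and bortezomib for full effect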
Outline: (§2)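 Cells seeded at 500-1,000 cells/well in growth media, rested 5 hours at 37 degrees C, 5% CO2, then dosed; MIPE compounds at 11-point (from 0.78 nM) and NPC at 8-point (from 0.59 nM) final concentrations. Viability by CellTiter-Glo luminescence after 48 hours.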

[6] = qHTS of pediatric cancer cell lines to identify multiple opportunities for drug repurposing: Primary screen for U-2 OS cells (AID 1347096);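 note: plate controls were DMSO wells for no effect and bortezomib positive control wells for full effect; nearly all actives have a fitted effect of over 50% in size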
Outline: (§3)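 Cells (500-1,000/well) in growth media were settled 5 h at 37 degrees C, then given compounds for 48 h. Viability was read as CellTiter-Glo luminescence. Primary runs used MIPE at 11 points (0.78 nM-46 µM) and NPC at 8 points (0.59 nM-46 µM); follow-ups used 11 points.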

[7] = qHTS of pediatric cancer cell lines to identify multiple opportunities for drug repurposing: Primary screen for Saos-2 cells (AID 1347097); note: nearly all actives have a fitted effect of over 40% in size; note: potency is the fitted concentration of half-maximal effect; for activity change, negative = cytotoxic: % is set by controls: 0 for no effect and ±100 for the full control effect
Outline: as §2

[8] = qHTS of pediatric cancer cell lines to identify multiple opportunities for drug repurposing: Primary screen for SK-N-SH cells (AID 1347098); note: nearly all actives have a fitted effect of over 65% in size; note: potency is the fitted concentration of half-maximal effect;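 for activity change, negative = cytotoxic: DMSO served as neutral control and bortezomib at 2.3 µM as positive control; % is set by controls: 0 for no effect and ±100 for the full control effect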
Outline: (§4)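 Cells (500-1,000/well) rested 5 h, then received compounds for 48 h; metabolically active cells were measured by CellTiter-Glo luminescence. Final concentrations spanned up to 46 µM (MIPE, 11-point) or 0.59 nM-46 µM (NPC, 8-point) in primary screens, 11-point in follow-ups.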

[9] = qHTS of pediatric cancer cell lines to identify multiple opportunities for drug repurposing: Primary screen for NB1643 cells (AID 1347099);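 note: plate controls were DMSO neutral control for no effect and bortezomib positive control for full effect; nearly all actives have a fitted effect of over 50% in size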
Outline: as §2

[10] = qHTS of pediatric cancer cell lines to identify multiple opportunities for drug repurposing: Primary screen for LAN-5 cells (AID 1347100);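 note: plate controls were DMSO neutral control for no effect and bortezomib positive control for full effect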
Outline: as §3

[11] = qHTS of pediatric cancer cell lines to identify multiple opportunities for drug repurposing: Primary screen for BT-12 cells (AID 1347101); note: nearly all actives have a fitted effect of over 25% in size; note: potency is the fitted concentration of half-maximal effect;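 for activity change, negative = cytotoxic: plate controls were DMSO for no effect and bortezomib positive control for full effect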
Outline: as §4

[12] = qHTS of pediatric cancer cell lines to identify multiple opportunities for drug repurposing: Primary screen for Rh18 cells (AID 1347102); note: % is set by controls: 0 for no effect and ±100 for the full control effect; nearly all actives have a fitted effect of over 65% in size
Outline: as §3

[13] = qHTS of pediatric cancer cell lines to identify multiple opportunities for drug repurposing: Primary screen for RD cells (AID 1347104); note: nearly all actives have a fitted effect of over 55% in size; note: potency is the fitted concentration of half-maximal effect;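 for activity change, negative = cytotoxic: plate controls were DMSO for no effect and bortezomib for full effect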
Outline: as §2

[14] = qHTS of pediatric cancer cell lines to identify multiple opportunities for drug repurposing: Primary screen for MG 63 (6-TG R) cells (AID 1347105); note: nearly all actives have a fitted effect of over 50% in size; note: potency is the fitted concentration of half-maximal effect; for activity change, negative = cytotoxic: % is set by controls: 0 for no effect and ±100 for the full control effect
Outline: as §2

[15] = qHTS of pediatric cancer cell lines to identify multiple opportunities for drug repurposing: Primary screen for control Hh wild type fibroblast cells (AID 1347106);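 note: series mostly up to about 46 µM; % is set by controls: 0 for no effect and ±100 for the full control effect; a drop in luminescence marks cytotoxicity and a rise apparent proliferation; nearly all actives have a fitted effect of over 55% in size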
Outline: as §3

[16] = qHTS of pediatric cancer cell lines to identify multiple opportunities for drug repurposing: Primary screen for Rh30 cells (AID 1347107); note: series mostly up to about 46 µM; % is set by controls: 0 for no effect and ±100 for the full control effect; nearly all actives have a fitted effect of over 75% in size
Outline: as §3

[17] = qHTS of pediatric cancer cell lines to identify multiple opportunities for drug repurposing: Primary screen for Rh41 cells (AID 1347108);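 note: series mostly up to about 46 µM; luminescence drop marks cytotoxic hits; nearly all actives have a fitted effect of over 70% in size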
Outline: as §2

[18] = qHTS of pediatric cancer cell lines to identify multiple opportunities for drug repurposing: Primary screen for OHS-50 cells (AID 1347103); note: nearly all actives have a fitted effect of over 40% in size; note: potency is the fitted concentration of half-maximal effect;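 for activity change, negative = cytotoxic: plate controls were DMSO neutral control for no effect and bortezomib positive control for full effect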
Outline: as §4

[19] = qHTS of pediatric cancer cell lines to identify multiple opportunities for drug repurposing: Primary screen for NB-EBc1 cells (AID 1347095); note: potency is the fitted concentration of half-maximal effect
Outline: as §2

CN1Cc2cc(C(=O)N3CCC(C4CCNCC4)CC3)ccc2NC(CC(=O)O)C1=O (stereo unspecified)
inactive: Potency [1] | Potency [2] | Potency [3] | Potency [4] | Potency [5] | Potency [6] | Potency [7] | Potency [8] | Potency [9] | Potency [10] | Potency [11] | Potency [12] | Potency [13] | Potency [14] | Potency [15] | Potency [16] | Potency [17]

CCCCCCCC(=O)[O-].CCCCCCCC(=O)[O-].[Zn+2]
inactive: Potency [1] | Potency [2] | Potency [3] | Potency [4] | Potency [5] | Potency [6] | Potency [7] | Potency [8] | Potency [9] | Potency [10] | Potency [11] | Potency [12] | Potency [18] | Potency [13] | Potency [14] | Potency [15] | Potency [16] | Potency [17]

COCCOCC(OC)OC
inactive: Potency [1] | Potency [2] | Potency [3] | Potency [4] | Potency [5] | Potency [6] | Potency [7] | Potency [8] | Potency [9] | Potency [10] | Potency [11] | Potency [12] | Potency [18] | Potency [13] | Potency [14] | Potency [17]

O=C(Nc1ccc(Cl)cc1)Nc1ccc(Cl)c(C(F)(F)F)c1
active: Potency [1] 13.3 µM | Potency [2] 3.35 µM | Potency [3] 21.1 µM | Potency [4] 4.73 µM | Potency [5] 27.6 µM | Potency [19] 5.96 µM | Potency [7] 13.3 µM | Potency [8] 8.64 µM | Potency [11] 9.78 µM | Potency [18] 5.5 µM | Potency [13] 11.9 µM | Potency [14] 21.1 µM

CCOC(=O)Cn1cccc1-c1nc(-c2ccc(OC)cc2)c(-c2ccc(OC)cc2)s1
inactive: Potency [1] | Potency [2] | Potency [3] | Potency [4] | Potency [5] | Potency [6] | Potency [7] | Potency [8] | Potency [9] | Potency [10] | Potency [11] | Potency [12] | Potency [13] | Potency [14] | Potency [15] | Potency [16] | Potency [17]

Cc1nc(C2CCCCC2)c(-c2ccc(S(N)(=O)=O)c(F)c2)o1
inactive: Potency [1] | Potency [2] | Potency [3] | Potency [4] | Potency [5] | Potency [19] | Potency [6] | Potency [9] | Potency [10] | Potency [14] | Potency [15] | Potency [16] | Potency [17]

Cc1ccc2c(Cl)cc(Cl)c(O)c2n1
inactive: Potency [1] | Potency [2] | Potency [3] | Potency [4] | Potency [5] | Potency [6] | Potency [7] | Potency [8] | Potency [9] | Potency [10] | Potency [11] | Potency [12] | Potency [18] | Potency [13] | Potency [14] | Potency [15] | Potency [16] | Potency [17]

NCCCC(N)CC(=O)NCC1NC(=O)C(CO)NC(=O)C(N)CNC(=O)C(C2CCN=C(N)N2)NC(=O)C(=CNC(N)=O)NC1=O (stereo not drawn) (H-[Dap]S[Dap](ξβ3hOrn)[ΔAla(3-NHCONH2)][X10]; lactam 1-C; configuration not given here)
inactive: activity change, negative = cytotoxic [1] 6.38% [at 0.597 µM] | activity change, negative = cytotoxic [2] 34.8% [at 0.597 µM] | activity change, negative = cytotoxic [3] -4.68% [at 0.597 µM] | activity change, negative = cytotoxic [4] -13.5% [at 0.597 µM] | activity change, negative = cytotoxic [5] 18% [at 0.745 µM] | activity change, negative = cytotoxic [19] 29.4% [at 0.597 µM] | activity change, negative = cytotoxic [6] 13.6% [at 0.597 µM] | activity change, negative = cytotoxic [8] -4.49% [at 0.741 µM] | activity change, negative = cytotoxic [9] 13.7% [at 0.597 µM] | activity change, negative = cytotoxic [10] 6.67% [at 0.597 µM] | activity change, negative = cytotoxic [11] 5.9% [at 0.745 µM] | activity change, negative = cytotoxic [18] 13.9% [at 0.73 µM] | activity change, negative = cytotoxic [14] -12% [at 0.597 µM] | activity change, negative = cytotoxic [15] 5.88% [at 0.597 µM] | activity change, negative = cytotoxic [17] 17.6% [at 0.597 µM]
